Test results as given in the supplement of paper PMC5919970.
Over roughly 2,000 compounds, “fractional viability relative to vehicle” has its median near 0.91; the lowest 2% begin near 0.045. The entries come from a sample that favours the lowest values as a whole.

System: TYKNU
Assay: fractional viability relative to vehicle; TYKNU is a high-grade serous ovarian cancer line; higher = less growth inhibition
Conditions: 72 h
How it was run: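 Drug treatment lasted 72 h, with cells grown at 37 °C in 5% CO2 in RPMI 1640 supplemented with 10% FBS. Beforehand, TYKNU control cells or their lentiCRISPRv2 knockout derivatives had been seeded at 500 cells per well into drug-stamped 384-well plates carrying a ~2100-compound library at 2 or 10 μM, in duplicate. Viability came from Cell Titer Glo luminescence, with averaged duplicate treatment wells normalised to duplicate control wells in the same plate position.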

[1] = 2uM, genotype: DNM1L knockout (sgDNM1L #1)
[2] = 2uM, genotype: sgCTRLA1 (non-targeting control)
[3] = 10uM, genotype: DNM1L knockout (sgDNM1L #1)
[4] = 10uM, genotype: sgCTRLA1 (non-targeting control)

SMILES	fractional viability [1]	fractional viability [2]	fractional viability [3]	fractional viability [4]
CN(C)S(=O)(=O)c1ccc2c(c1)/C(=C/c1cc3c([nH]1)CCCC3)C(=O)N2	0.562	0.815	0.234	0.264
Cc1[nH]c(/C=C2\C(=O)Nc3ccc(S(=O)(=O)N(C)c4cccc(Cl)c4)cc32)c(C)c1C(=O)N1CCN(C)CC1	1.02	0.999	0.152	0.189
Cc1[nH]c(/C=C2\C(=O)Nc3ccc(S(=O)(=O)Cc4c(Cl)cccc4Cl)cc32)c(C)c1C(=O)N1CCC[C@@H]1CN1CCCC1	0.317	0.279	0.0474	0.0167
CCOC(=O)c1ccc(NC(=O)O[C@H]2[C@H](OC(=O)Nc3ccc4c(c3)OCO4)[C@@H](OC(=O)Nc3ccc4c(c3)OCO4)[C@@H](OC)O[C@@H]2CO)cc1	0.821	1.04	0.616	0.615
CCCCCCCCC/C(=C\C1=C(C)C(=O)C(OC)=C(OC)C1=O)C(=O)O	0.847	0.878	0.855	0.701
Cn1sc(=O)n(Cc2ccccc2)c1=O	0.797	0.735	0.0256	0.00748
Cc1ccc(-n2sc(=O)n(Cc3ccc(F)cc3)c2=O)cc1	0.995	1.11	0.469	0.618
O=C(NC[C@H](O)CN1CCc2ccccc2C1)c1cc(NC2COC2)ncn1	0.764	0.899	0.604	0.662
COc1ccc(-c2ccc3ncc4c(c3c2)n(-c2ccc(N3CCNCC3)c(C(F)(F)F)c2)c(=O)n4C)cn1	0.0297	0.0315	0.0158	0.0115
Nc1ccc(-c2ccc3ncc4ccc(=O)n(-c5cccc(C(F)(F)F)c5)c4c3c2)cn1 [Torin 2]	0.125	0.114	0.114	0.0945
O=C(Nc1ccc(OC(F)(F)F)cc1)c1sccc1NCc1ccnc2ccccc12	0.926	0.906	0.215	0.181
CN1CCN(c2c(F)cc3c(=O)c(C(=O)O)cn4c3c2OCN4C)CC1 [Marbofloxacin]	1.13	1.21	0.971	1.01
Cc1c(C(=O)NN2CCCCC2)nn(-c2ccc(Cl)cc2Cl)c1-c1ccc(Cl)cc1 [Rimonabant]	1.11	1.01	0.575	0.753
CNC(=O)c1ccc(Nc2ncc(C(F)(F)F)c(NCc3nccnc3N(C)S(C)(=O)=O)n2)cc1	0.702	0.772	0.213	0.179
CC(C)(O)c1ccccc1CC[C@@H](SCC1(CC(=O)O)CC1)c1cccc(/C=C/c2ccc3ccc(Cl)cc3n2)c1 [Montelukast Sodium]	0.809	1.13	0.762	1.05
CN(C)Cc1cccc(N/C(=C2\C(=O)Nc3cc(C(N)=O)ccc32)c2ccccc2)c1	1.01	0.992	1.05	0.912
CCS(=O)(=O)Nc1ccc2c(c1)/C(=C(/Nc1ccc(CN3CCCCC3)cc1)c1ccccc1)C(=O)N2 [Hesperadin]	0.316	0.329	0.0548	0.0381
COC(=O)c1ccc2c(c1)NC(=O)/C2=C(\Nc1ccc(N(C)C(=O)CN2CCN(C)CC2)cc1)c1ccccc1 [Nintedanib (BIBF 1120)]	0.903	0.889	0.152	0.147
CC#CCn1c(N2CCC[C@@H](N)C2)nc2c1c(=O)n(Cc1nc(C)c3ccccc3n1)c(=O)n2C [Linagliptin]	1.22	1.14	0.918	0.986
NC(=O)c1cn(Cc2c(F)cccc2F)nn1 [Rufinamide]	0.992	1.08	1.07	1.04
Cc1cc(C)nc(NS(=O)(=O)c2ccc(NC(=S)NC(=O)COc3ccc(Br)cc3Cl)cc2)n1	1.05	1.04	0.706	1.08
CN1CCN(c2ccc(Nc3cc(-c4cccc(-n5ccc6cc(C7CC7)cc(F)c6c5=O)c4CO)cn(C)c3=O)nc2)CC1	0.836	0.97	0.114	0.182
CCOC(=O)[C@@H](N)Cc1ccc(-c2cc(O[C@H](c3ccc(Cl)cc3-n3ccc(C)n3)C(F)(F)F)nc(N)n2)cc1 [Telotristat Etiprate (LX 1606 Hippurate)]	0.777	1.1	0.0468	0.12
CC(C)C[C@H](NC(=O)[C@H](CCc1ccccc1)NC(=O)CN1CCOCC1)C(=O)N[C@@H](Cc1ccccc1)C(=O)N[C@@H](CC(C)C)C(=O)[C@@]1(C)CO1 [Carfilzomib (PR-171)]	0.0773	0.0587	0.0559	0.057
CC(NC(=O)C(Cc1ccccc1)NC(=O)OCc1ccccc1)C(=O)CF (stereo unspecified)	0.85	0.869	0.793	0.606
CC(C)C[C@H](NC(=O)[C@H](Cc1ccccc1)NC(=O)c1cnccn1)B(O)O [Bortezomib (PS-341)]	0.1	0.0838	0.101	0.0762
COc1ccc(C[C@H](NC(=O)[C@H](C)NC(=O)CN2CCOCC2)C(=O)N[C@@H](Cc2ccccc2)C(=O)[C@@]2(C)CO2)cc1	0.0589	0.0514	0.0565	0.0416
COC(=O)[C@H](Cc1ccccc1)NC(=O)[C@@H](N)CC(=O)O [Aspartame]	1.02	1.15	0.941	0.985
COC[C@H](NC(=O)c1cnc(C)s1)C(=O)N[C@@H](COC)C(=O)N[C@@H](Cc1ccccc1)C(=O)[C@@]1(C)CO1 [Oprozomib (ONX 0912)]	0.0658	0.0656	0.055	0.0445
